Active and inactive are the calls of the source. Unless noted, how the calls were made is not given here.

Assay [1] has as its system Wnt5a (protein binding on small-molecule microarray). In words: small molecules binding Wnt5a protein – biophysical, small-molecule microarray, 635/667 nm fluorescence, primary screen (AID 1142).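 Further: fluorescence read at 667 nm with signal to noise per printed feature.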 To be noted: 635 nm fluorescence, higher = more signal.
Assay [2] is described as follows: ATP-based viability of Huh7 replicon cells – cell-based, CellTiter-Glo luminescence, basal, 48 h, cytotoxicity control for HCV replication inhibitor project, primary screen (AID 1143).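 Further: Huh7 hepatoma cells carrying a hepatitis C replication reporter with no stimulus; test concentration not given here.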 Particulars: higher = more signal, called active from +8 up or from −8 down. Background: A replicon is a self-replicating genome or part of one, used to study replication in cells.
The nature of assay [3]: Pseudomonas biofilm growth suppression – PAO1 strain, BacTiter-Glo luminescence, LB-PBS, primary screen (AID 1144). To be noted: P. aeruginosa PAO1 biofilm, 12 h, higher = more signal.
The nature of assay [4]: basal CRE-LacZ reporter activity in PC12 – cell-based, unstimulated, primary screen (AID 1145). To be noted: no forskolin, luminescence, 4.5 h, higher = more signal, called active from +8 up or from −8 down.
A short description of assay [5]: forskolin-driven CRE-LacZ activity in PC12 – cell-based, CRE-LacZ reporter, forskolin-stimulated, primary screen (AID 1146).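 Further: PC12 cells with 6xCRE LacZ reporter stimulated by forskolin 10 µM; beta-galactosidase reporter signal reflecting CREB driven transcription.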 Particulars: luminescence, 4.5 h, higher = more signal, called active from +8 up or from −8 down.
For assay [6], the target named is Streptavidin (Streptomyces avidinii) (UniProt P22629). Briefly: compounds binding control protein streptavidin – biophysical, small-molecule microarray, 635/667 nm fluorescence, artefact control for SMM compound annotation, primary screen (AID 1147).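 Further: signal reflects streptavidin binding to arrayed compounds as a control protein.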 Particulars: higher = more signal.
Sequence of Streptavidin (Streptomyces avidinii) (P22629 whole entry, looked up): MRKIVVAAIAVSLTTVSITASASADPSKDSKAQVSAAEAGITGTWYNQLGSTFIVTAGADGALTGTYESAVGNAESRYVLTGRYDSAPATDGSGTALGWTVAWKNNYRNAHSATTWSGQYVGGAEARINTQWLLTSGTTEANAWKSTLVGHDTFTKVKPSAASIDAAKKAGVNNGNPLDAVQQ
The nature of assay [7]: probe aInhba binding on compound microarray – biochemical, small-molecule microarray, 635/667 nm fluorescence, primary screen (AID 1148).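 Further: score merges 667nm spot fluorescence with signal-to-noise for antibody binding to printed compounds.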 To be noted: higher = more signal.
Assay [8] concerns the target Torsin-1A (Homo sapiens) (UniProt O14656). In words: TOR1A wild-type binding on microarray – cell lysate, small-molecule microarray, lysate, 635/667 nm, primary screen (AID 1149). To be noted: COS7 hTOR1A-WT lysate, 635 nm fluorescence, higher = more signal.
For assay [9] the target is unchanged. In words: torsin A mutant lysate binding on microarrays – cell lysate, small-molecule microarray, COS7 lysate, 635/667 nm fluorescence, primary screen (AID 1150).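 Further: score pools 667 nm emission and signal to noise measuring lysate protein binding.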 Particulars: COS7 hTOR1A mutant lysate, 635 nm fluorescence, higher = more signal.
Assay [10] concerns Sonic hedgehog protein (Shh). In words: Sonic hedgehog microarray binding compounds – biochemical, small-molecule microarray, 635/667 nm fluorescence, primary screen (AID 1151).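 Further: Shh protein binding to compounds spotted on small-molecule microarray slides; score combines spot fluorescence intensity with signal-to-noise across triplicate slides.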 To be noted: 635 nm fluorescence, higher = more signal.

Sequence of Torsin-1A (Homo sapiens) (O14656 whole entry, looked up): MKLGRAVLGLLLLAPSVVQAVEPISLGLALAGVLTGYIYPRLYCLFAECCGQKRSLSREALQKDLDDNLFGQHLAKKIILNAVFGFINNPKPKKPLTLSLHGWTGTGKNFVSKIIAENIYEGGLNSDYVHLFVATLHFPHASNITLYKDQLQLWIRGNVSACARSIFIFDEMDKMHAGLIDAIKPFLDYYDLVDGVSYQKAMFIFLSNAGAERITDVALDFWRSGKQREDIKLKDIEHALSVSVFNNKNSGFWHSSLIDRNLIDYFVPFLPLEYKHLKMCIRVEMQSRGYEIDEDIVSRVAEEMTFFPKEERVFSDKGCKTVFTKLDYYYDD

Take `CCc1cc2c(nc1CC)CCN(CCC(C)=NO[C@H](C)c1cn([C@@H]3COC[C@H]3O)nn1)C2`: the composite z-score in [1] is -0.0763; in assay [6], 0.383; in assay [7] it was -0.0963; with Torsin-1A (Homo sapiens) [8], 0.161; with Torsin-1A (Homo sapiens) [9], 0.292; in assay [10], 0.282. Besides, the z-score is 0.401 (inactive) in [2], 1.7 (inactive) in assay [3], 0.238 (inactive) in assay [4] and -0.183 (inactive) in assay [5].
With `CCOC(=O)NN=C1C[C@@H](O)[C@@H](O)[C@@H]2[C@@H]3C(=O)N(Cc4ccccc4)C(=O)[C@@H]3CC[C@H]12`, the composite z-score in [1] is -0.0307; in assay [6], 1.09; in assay [7], -0.214; in the assay with Torsin-1A (Homo sapiens) [8], 0.0722; with Torsin-1A (Homo sapiens) [9] it was 1.36; in assay [10], -0.171. Also, the z-score was -0.239 (inactive) in assay [2], -0.704 (inactive) in [3], -0.837 (inactive) in [4] and -0.175 (inactive) in [5].
Consider `CCN1C(=O)[C@H]2[C@H]3[C@H](O)[C@H](O)CC(=O)[C@@H]3CC[C@H]2C1=O`, for which the composite z-score in assay [1] was 0.0774; in [6] it was 0.253; in assay [7] it was -0.0719; with Torsin-1A (Homo sapiens) [8] it was -0.109; with Torsin-1A (Homo sapiens) [9], 0.344; in assay [10] it was 0.694. The z-score in assay [2] was 0.213 (inactive); in assay [3], -0.402 (inactive); in [4] it was -0.293 (inactive); in assay [5], -0.69 (inactive).
Take `CCOC(=O)[C@H](CC(C)C)NC(=O)CCC1CC(OC(=O)NCc2cccc3ccccc23)CC2(CCCC(COC(=O)NCC3CCCCC3)O2)O1` (stereo not given in full): the composite z-score in [1] is -0.0639; in [6], 0.405; in [7], -0.0962; in the assay with Torsin-1A (Homo sapiens) [8] it was -0.192; with Torsin-1A (Homo sapiens) [9], 0.528; in [10] it was 1.06. Besides, the z-score in assay [2] was -4.12 (inactive); in [3], -0.306 (inactive); in assay [4], 0.0178 (inactive); in [5], 1.6 (inactive).

For the origin of these results see PubChem BioAssay.
